Inconclusive results are not listed. Activity calls are given as the source filed them. How the source made its calls: active means hit-call score of the fitted dose curve at least 0.9, where 1 is the maximum; inconclusive means response in the unintended direction; inactive means score below 0.9.

One assay in a line: Tanguay_ZF_120hpf_SWIM_legacy: (Legacy) Oregon State University Tanguay Lab 120 Hour Post-fertilization zebrafish Assay for Swim Bladder Malformation (AID 2283654).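 Further: swim bladder malformation in each larva scored yes or no under brightfield.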 The gist of the method:
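Scoring is binary for swim bladder defects at 120 hpf, by brightfield inspection of zebrafish larvae. Embryos were exposed singly from 6 hpf after pronase dechorionation, at 28C with 0.64% DMSO; mortality excluded scoring.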
`O=C(O)c1cc(N=Nc2ccc(S(=O)(=O)Nc3ccccn3)cc2)ccc1O`: the compound was called inactive.

Turning to `CCNc1ccccc1`, the outcome was inactive.

For `O=C(OC[C@H]1O[C@@H](OC(=O)c2cc(O)c(O)c(OC(=O)c3cc(O)c(O)c(O)c3)c2)[C@H](OC(=O)c2cc(O)c(O)c(OC(=O)c3cc(O)c(O)c(O)c3)c2)[C@@H](OC(=O)c2cc(O)c(O)c(OC(=O)c3cc(O)c(O)c(O)c3)c2)[C@@H]1OC(=O)c1cc(O)c(O)c(OC(=O)c2cc(O)c(O)c(O)c2)c1)c1cc(O)c(O)c(OC(=O)c2cc(O)c(O)c(O)c2)c1`, the result was inactive.

For the compound `C[C@](N)(Cc1ccc(O)c(O)c1)C(=O)O`, the outcome was inactive.

For the compound `CC(=O)c1ccc2c(c1)[C@H](NC(=O)c1ccc(F)cc1)[C@@H](O)C(C)(C)O2`, the call was inactive.

As to `Cc1[nH]cnc1C[C@H]1CCc2c(C)c3ccccc3n2C1=O`, the compound was classed as inactive.

On to `CN(C)c1ccc(Cc2ccc(N(C)C)cc2)cc1`, for which the compound was called inactive.

`Cc1ccc(N)cc1O`: the compound was called inactive.

For the compound `COC(=O)c1c(Cl)c(Cl)c(C(=O)OC)c(Cl)c1Cl`, the call was inactive.

Consider `Nc1cccc(N)c1`, for which the call was inactive.

As to `Nc1ccc(Nc2ccccc2)cc1`, the AC50 was 45.6 µM (active).

For the compound `CCn1nc(Cc2ccccc2)cc1C1CCN(C[C@H]2C[C@H](N(C)[C@@H](C(=O)O)C(C)C)C[C@@H]2c2cccc(F)c2)CC1`, the compound was called inactive.

For the compound `O=C(O)CCN(C1(C(=O)NO)CCCC1)S(=O)(=O)c1ccc(Oc2ccc(F)cc2)cc1`, the result was inactive.

As to `O=C(CCCCCCCCc1cccnc1)N1CCC(C=C(c2ccccc2)c2ccccc2)CC1`, the outcome was inactive.

On to `O=c1n(CC2CO2)c(=O)n(CC2CO2)c(=O)n1CC1CO1` (stereo unspecified), for which the compound was classed as inactive.

As for `Cn1c(=O)c2c(ncn2C)n(C)c1=O`, the result was inactive.

As to `O=C1CCCCCN1`, the compound was classed as inactive.

Turning to `COc1cccc(-c2ccc(/C=C\CN3CCCCCC3)cc2Cl)c1`, the compound was called inactive.

As to `CCCCCCCCO`, the call was inactive.

`CC(=O)OCCC(C)C`: the result was inactive.

In the case of `CC(O)CN(CCN(CC(C)O)CC(C)O)CC(C)O` (stereo unspecified), the compound was classed as inactive.

For `Oc1ccc2c(c1)-c1ccccc1C2`, the compound was called inactive.

For `CNCc1ccc(NC(=O)c2c[nH]c3c2C(=O)CCC3)cc1`, the compound was called inactive.

Turning to `CC1=CC(=O)CC(C)(C)C1`, the compound was called inactive.

For the compound `NC(=O)NO`, the result was inactive.

Regarding `CC(C)CCO`, the compound was called inactive.

In the case of `O=C(O)CC(O)C(=O)O` (stereo unspecified), the result was inactive.

Regarding `O=P(OC(CCl)CCl)(OC(CCl)CCl)OC(CCl)CCl`, the AC50 was 25.9 µM (active).

`CCOCCOCCOCCO`: the compound was classed as inactive.

The next assay in a line: Tanguay_ZF_120hpf_TRUN_legacy: (Legacy) Oregon State University Tanguay Lab 120 Hour Post-fertilization zebrafish Assay for Truncated Body (AID 2283655). In outline:
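Single dechorionated zebrafish embryos received test chemical from 6 hpf in 0.64% DMSO, kept at 28C. At 120 hpf, brightfield inspection noted any truncated body.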
Consider `CC(=O)c1ccc2c(c1)[C@H](NC(=O)c1ccc(F)cc1)[C@@H](O)C(C)(C)O2`, for which the compound was called inactive.

On to `CN(C)c1ccc(Cc2ccc(N(C)C)cc2)cc1`, for which the outcome was inactive.

With `Nc1cccc(N)c1`, the compound was called inactive.

For `O=C(CCCCCCCCc1cccnc1)N1CCC(C=C(c2ccccc2)c2ccccc2)CC1`, the call was inactive.

As to `O=C1CCCCCN1`, the result was inactive.

As for `CCCCCCCCO`, the outcome was inactive.

For the compound `CC(O)CN(CCN(CC(C)O)CC(C)O)CC(C)O` (stereo unspecified), the compound was classed as inactive.

With `CNCc1ccc(NC(=O)c2c[nH]c3c2C(=O)CCC3)cc1`, the result was inactive.

Consider `CCOCCOCCOCCO`, for which the result was inactive.

The nature of the next assay: Tanguay_ZF_120hpf_NC_legacy: (Legacy) Oregon State University Tanguay Lab 120 Hour Post-fertilization zebrafish Assay for Notochord and Tail Malformation (AID 2283656). In outline:
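Binary notochord-distortion calls, made by brightfield inspection, form the read-out; activity is fitted in the positive direction against DMSO. Exposure ran statically from 6 to 120 hpf at 28C with 0.64% DMSO.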
With `O=C(O)c1cc(N=Nc2ccc(S(=O)(=O)Nc3ccccn3)cc2)ccc1O`, the compound was called inactive.

With `CCNc1ccccc1`, the call was inactive.

Take `O=C(OC[C@H]1O[C@@H](OC(=O)c2cc(O)c(O)c(OC(=O)c3cc(O)c(O)c(O)c3)c2)[C@H](OC(=O)c2cc(O)c(O)c(OC(=O)c3cc(O)c(O)c(O)c3)c2)[C@@H](OC(=O)c2cc(O)c(O)c(OC(=O)c3cc(O)c(O)c(O)c3)c2)[C@@H]1OC(=O)c1cc(O)c(O)c(OC(=O)c2cc(O)c(O)c(O)c2)c1)c1cc(O)c(O)c(OC(=O)c2cc(O)c(O)c(O)c2)c1`: the result was inactive.

In the case of `C[C@](N)(Cc1ccc(O)c(O)c1)C(=O)O`, the compound was called inactive.

Turning to `Cc1[nH]cnc1C[C@H]1CCc2c(C)c3ccccc3n2C1=O`, the outcome was inactive.

For the compound `Cc1ccc(N)cc1O`, the compound was called inactive.

On to `COC(=O)c1c(Cl)c(Cl)c(C(=O)OC)c(Cl)c1Cl`, for which the result was inactive.

With `Nc1ccc(Nc2ccccc2)cc1`, the outcome was inactive.

Consider `CCn1nc(Cc2ccccc2)cc1C1CCN(C[C@H]2C[C@H](N(C)[C@@H](C(=O)O)C(C)C)C[C@@H]2c2cccc(F)c2)CC1`, for which the outcome was inactive.

In the case of `O=C(O)CCN(C1(C(=O)NO)CCCC1)S(=O)(=O)c1ccc(Oc2ccc(F)cc2)cc1`, the call was inactive.

As to `O=c1n(CC2CO2)c(=O)n(CC2CO2)c(=O)n1CC1CO1` (stereo unspecified), the outcome was inactive.

As to `Cn1c(=O)c2c(ncn2C)n(C)c1=O`, the outcome was inactive.

Take `O=C1CCCCCN1`: the result was inactive.

Take `COc1cccc(-c2ccc(/C=C\CN3CCCCCC3)cc2Cl)c1`: the result was inactive.

For `CC(=O)OCCC(C)C`, the outcome was inactive.

For the compound `Oc1ccc2c(c1)-c1ccccc1C2`, the call was inactive.

As for `CNCc1ccc(NC(=O)c2c[nH]c3c2C(=O)CCC3)cc1`, the outcome was inactive.

`CC1=CC(=O)CC(C)(C)C1`: the call was inactive.

For the compound `NC(=O)NO`, the call was inactive.

With `CC(C)CCO`, the outcome was inactive.

In the case of `O=C(O)CC(O)C(=O)O` (stereo unspecified), the result was inactive.

Take `O=P(OC(CCl)CCl)(OC(CCl)CCl)OC(CCl)CCl`: the compound was called inactive.

On to `CCOCCOCCOCCO`, for which the outcome was inactive.
